Each structure is given as a SMILES string. Results filed as inconclusive are left out. For some assays here: Measured potencies and affinities stand elsewhere. Calls of active or inactive are those of the source.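 The calls were made as follows, unless noted: active = luciferase signal above three times the same-plate solvent-only control wells; inactive = the rest.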

From PubChem BioAssay come the findings set out here.

In assay [1] the target is Mitogen-activated protein kinase 7 (Homo sapiens) (UniProt Q13164). Description: Gal4-ERK5 driven luciferase induction – cell-based, HTS, primary screen (AID 1508626).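 Also: luciferase driven by Gal4-ERK5 fusion binding five Gal4 sites before minimal TATA.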 To be noted: HeLa Gal4-ERK5 transactivation, 18 h, at 5 µM, stronger effect = higher value.
Mitogen-activated protein kinase 7 (Homo sapiens), sequence (Q13164 whole entry, looked up, the tested form may be a part): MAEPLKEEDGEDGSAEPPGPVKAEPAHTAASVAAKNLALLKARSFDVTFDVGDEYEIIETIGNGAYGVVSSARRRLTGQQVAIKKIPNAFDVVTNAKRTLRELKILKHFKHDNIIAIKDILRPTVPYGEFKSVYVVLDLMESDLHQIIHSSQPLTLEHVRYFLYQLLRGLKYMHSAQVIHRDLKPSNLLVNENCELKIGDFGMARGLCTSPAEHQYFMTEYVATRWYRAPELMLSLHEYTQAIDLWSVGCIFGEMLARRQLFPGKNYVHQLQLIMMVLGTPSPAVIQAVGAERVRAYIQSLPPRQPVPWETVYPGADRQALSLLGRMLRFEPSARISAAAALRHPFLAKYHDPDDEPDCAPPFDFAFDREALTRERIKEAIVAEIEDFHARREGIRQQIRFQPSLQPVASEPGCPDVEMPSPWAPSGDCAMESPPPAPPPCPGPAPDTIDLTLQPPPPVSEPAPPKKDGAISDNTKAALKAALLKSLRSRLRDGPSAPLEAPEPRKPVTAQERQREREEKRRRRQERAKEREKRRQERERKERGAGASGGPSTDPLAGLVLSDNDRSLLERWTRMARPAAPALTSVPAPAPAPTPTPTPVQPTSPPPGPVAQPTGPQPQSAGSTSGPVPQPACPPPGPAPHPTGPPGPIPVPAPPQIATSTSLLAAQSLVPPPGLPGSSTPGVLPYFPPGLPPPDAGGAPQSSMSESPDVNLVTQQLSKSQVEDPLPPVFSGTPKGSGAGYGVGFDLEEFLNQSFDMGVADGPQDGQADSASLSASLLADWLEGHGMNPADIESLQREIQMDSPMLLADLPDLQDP
Assay [2] has as its target NAD(+) hydrolase SARM1 (Homo sapiens) (UniProt Q6SZW1). The assay can be described thus: blocking NAD cleavage by SARM1 SAM-TIR – cell lysate, NAD-Glo luminescence (AID 1508614;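 active = compound whose remaining NAD level is above about 45 nM, limit read from the data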;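 also: higher remaining NAD means stronger inhibition of SARM1 NADase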). To be noted: SAM-TIR HEK293T lysate NADase, at 1 µM, stronger effect = higher value.
Assay [3] is described as follows: compounds altering viability of human ES cells (AID 493140; call rule not given here;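 also: cells exposed to compounds for four days before counting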). To be noted: human embryonic stem cell survival screen; stronger effect = higher value.
Assay [4] in a line: blockers of polyQ-driven CASP3 activation – cell-based (AID 1583). As to conditions: polyglutamine-induced caspase-3 activation, cell assay; stronger effect = higher value;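 tested at 10 µM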.
Assay [5] is described as follows: yeast 75Q aggregation reduction – 75Q-TubU reporter (AID 1593). To be noted: Yeast 75Q polyglutamine aggregation reporter.
The nature of assay [6]: selective SMN2 exon splicing luciferase activators – cell-based, SMN2/SMN1 luciferase reporters (AID 1598; call rule not given here). As to conditions: SMN2 vs SMN1 luciferase splicing reporter cells, at 10 µM; SMN1 luciferase ratio: measured here: SMN1 luciferase reporter average; SMN2 luciferase ratio: measured here: SMN2 luciferase reporter average, stronger effect = higher value; SMN2/SMN1 luciferase ratio: stronger effect = higher value.

Assay [7] is described as follows: restoration of touch response, mutant HTT neurons – whole organism, C. elegans mechanosensory neurons, N-terminal huntingtin (AID 1599). To be noted: C. elegans polyQ-huntingtin mechanosensory neurons, stronger effect = higher value.
Assay [8] is described as follows: blockers of cytochrome c efflux from mitochondria – biochemical, purified mitochondria (AID 1603).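 Also: mouse liver mitochondria challenged with calcium chloride; signal normalized to the plate average as 100%.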 As to conditions: stronger effect = lower value.
Assay [9] can be described thus: polyglutamine aggregate formation blockers (AID 1604). As to conditions: polyglutamine-induced protein aggregation inhibition assay; stronger effect = higher value; tested at 2.5 µM.
A short description of assay [10]: rescue of PC12 cells from polyQ htt toxicity – LDH release (AID 1610). As to conditions: PC12 mutant huntingtin toxicity, final LDH at 4 uM, stronger effect = lower value.
Assay [11] is described as follows: glutamate transport activators, MN-1 cells, MN-1 cell line (AID 1612).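 Also: tested at 1 µM final; 0% = mean of DMSO vehicle wells on each plate; positive means more glutamate uptake than control and negative means less.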 To be noted: MN-1 motor neuron cells, stronger effect = higher value.
A short description of assay [12]: 75Q-TubH aggregate inhibition, S. cerevisiae, yeast (AID 1616). To be noted: S. cerevisiae 75Q-TubH polyglutamine aggregation suppression; stronger effect = higher value.

NAD(+) hydrolase SARM1 (Homo sapiens), sequence (Q6SZW1 whole entry, looked up): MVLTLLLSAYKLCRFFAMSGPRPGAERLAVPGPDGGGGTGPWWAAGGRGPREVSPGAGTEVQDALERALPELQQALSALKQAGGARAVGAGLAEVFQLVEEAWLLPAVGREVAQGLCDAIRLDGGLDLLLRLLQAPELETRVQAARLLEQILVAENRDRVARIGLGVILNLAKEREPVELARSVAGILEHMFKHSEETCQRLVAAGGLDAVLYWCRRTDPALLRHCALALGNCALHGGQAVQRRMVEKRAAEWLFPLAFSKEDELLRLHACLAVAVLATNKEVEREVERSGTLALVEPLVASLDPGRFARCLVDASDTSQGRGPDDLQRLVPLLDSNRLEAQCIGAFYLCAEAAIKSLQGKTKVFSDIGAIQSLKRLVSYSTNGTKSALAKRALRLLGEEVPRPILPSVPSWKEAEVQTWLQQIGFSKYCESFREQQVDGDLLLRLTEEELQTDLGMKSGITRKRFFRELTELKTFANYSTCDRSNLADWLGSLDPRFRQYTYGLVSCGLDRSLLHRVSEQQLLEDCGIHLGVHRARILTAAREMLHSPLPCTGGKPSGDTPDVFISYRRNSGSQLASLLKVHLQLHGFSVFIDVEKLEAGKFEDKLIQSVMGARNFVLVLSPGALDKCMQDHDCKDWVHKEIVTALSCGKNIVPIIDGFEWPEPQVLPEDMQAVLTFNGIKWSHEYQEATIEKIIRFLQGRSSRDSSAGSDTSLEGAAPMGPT

Regarding `O=c1c(O)c(-c2ccc(O)cc2)oc2ccccc12`, the luciferase signal in assay [1] is 76 AU (inactive).
For `CN[C@@H]1[C@H](O[C@H]2[C@H](O[C@H]3[C@H](O)[C@@H](O)[C@H](N=C(N)N)[C@@H](O)[C@@H]3N=C(N)N)O[C@@H](C)[C@]2(O)C=O)O[C@@H](CO)[C@H](O)[C@H]1O`, the remaining NAD in [2] was 10 nM (inactive). In addition, the luciferase signal in [1] was 80 AU (inactive).
The corresponding values for `C[C@]12C=CC(=O)C=C1CC[C@@H]1[C@@H]2[C@@H](O)C[C@@]2(C)[C@H]1CC[C@]2(O)C(=O)COP(=O)(O)O` are 10 nM (inactive) and 96 AU (inactive).
As to `COc1cc(-c2cc(=O)c3c(O)c(OC)c(OC)c(OC)c3o2)cc(OC)c1OC`, the luciferase signal in [1] is 40 AU (inactive).
As for `CC[C@H]1OC(=O)C[C@@H](O)[C@H](C)[C@@H](O[C@@H]2O[C@H](C)[C@@H](O)[C@H](N(C)C)[C@H]2O)[C@@H](CCN2C[C@H](C)C[C@H](C)C2)C[C@@H](C)C(=O)/C=C/C(C)=C/[C@@H]1CO[C@@H]1O[C@H](C)[C@@H](O)[C@@H](OC)[C@H]1OC`, the remaining NAD in [2] is 10 nM (inactive). Moreover, in assay [1], the luciferase signal is 36 AU (inactive).
In the case of `NCCC(=O)c1ccccc1N`, the luciferase signal in assay [1] is 88 AU (inactive).
Take `CC[C@H](/C=C/[C@@H](C)[C@H]1CC[C@H]2[C@@H]3CCC4=CC(=O)CC[C@]4(C)[C@H]3CC[C@]12C)C(C)C`: in assay [1], the luciferase signal was 56 AU (inactive).
On to `O=C(O)C(O)C(O)(Cc1ccc(O)cc1)C(=O)O` (stereo unspecified), for which the luciferase signal in [1] was 16 AU (inactive).
On to `CC(=O)OCC(=O)[C@@]1(O)[C@@H](C)C[C@H]2[C@@H]3CCC4=CC(=O)C=C[C@]4(C)[C@@]3(F)[C@@H](O)C[C@@]21C`, for which the remaining NAD in assay [2] is 10 nM (inactive). Also, the luciferase signal in [1] was 132 AU (inactive).
In the case of `CC(=O)[C@@]12O[C@](C)(c3ccccc3)O[C@@H]1C[C@H]1[C@@H]3CCC4=CC(=O)CC[C@]4(C)[C@H]3CC[C@@]12C`, in [2], the remaining NAD is 10 nM (inactive). Further, the luciferase signal in assay [1] is 76 AU (inactive).
For the molecule `O=C(O)C1=C(CSc2nnnn2CS(=O)(=O)O)CS[C@@H]2[C@H](NC(=O)[C@H](O)c3ccccc3)C(=O)N12`, the remaining NAD in assay [2] was 10 nM (inactive). In addition, the luciferase signal in assay [1] is 84 AU (inactive).
With `CC(C)CCC[C@@H](C)[C@H]1CC[C@H]2[C@@H]3CC(=O)[C@H]4C[C@@H](O)CC[C@]4(C)[C@H]3CC[C@]12C`, the luciferase signal in assay [1] was 216 AU (active).
As to `CC1(C)C[C@@H]2/C(CO)=C\C=C/[C@@](C)(O)CC[C@]21O`, the luciferase signal in [1] is 64 AU (inactive).
As for `C/C=C(/C)C(=O)O[C@H]1[C@H](OC(C)=O)[C@]2(CO)[C@H](O)C[C@]3(C)C(=CC[C@@H]4[C@@]5(C)CC[C@H](O[C@@H]6O[C@H](C(=O)O)[C@@H](O[C@@H]7O[C@H](CO)[C@@H](O)[C@H](O)[C@H]7O)[C@H](O)[C@H]6O[C@@H]6O[C@H](CO)[C@@H](O)[C@H](O)[C@H]6O)[C@](C)(CO)[C@@H]5CC[C@]43C)[C@@H]2CC1(C)C`, in assay [1], the luciferase signal is 276 AU (inactive).
Same read-out and setting: the same measure for `CC(=O)O[C@@H]1C=C[C@@]2(C)C(C[C@@H](OC(C)=O)[C@@]3(C)C4=CC(=O)O[C@@H](c5ccoc5)[C@]4(C)CCC23)C1(C)C` (stereo partly specified): 20 AU (inactive).
For `CC1(C)S[C@@H]2[C@H](NC(=O)[C@H](C(=O)O)c3ccsc3)C(=O)N2[C@H]1C(=O)O`, the survival in assay [3] is 15.8 (inactive). Also, in assay [2], the remaining NAD was 10 nM (inactive). In [1], the luciferase signal was 44 AU (inactive).
With `COc1ccc(-c2coc3cc(OC(C)=O)cc(OC(C)=O)c3c2=O)cc1`, the luciferase signal in assay [1] is 80 AU (inactive).
`C[C@]12CC[C@@H]3c4ccc(OC(=O)c5ccccc5)cc4CC[C@H]3[C@@H]1CC[C@@H]2O`: in assay [2], the remaining NAD was 10 nM (inactive). Also, the luciferase signal in [1] is 56 AU (inactive).
Regarding `CC(=O)[C@H]1CC[C@H]2[C@@H]3CC=C4C[C@@H](OC(=O)CCC(=O)O)CC[C@]4(C)[C@H]3CC[C@]12C`, the remaining NAD in assay [2] was 10 nM (inactive). Besides, in [1], the luciferase signal was 52 AU (inactive).
Regarding `CC[C@H](CC[C@@H](C)[C@H]1CC[C@H]2[C@@H]3CC[C@H]4C[C@@H](O)CC[C@]4(C)[C@H]3CC[C@]12C)C(C)C`, in [1], the luciferase signal is 12 AU (inactive).
With `C[C@@H]1C\C=C/C=C/C=C/C=C/[C@H](O[C@@H]2O[C@H](C)[C@@H](O)[C@H](N)[C@@H]2O)C[C@@H]2O[C@](O)(C[C@@H](O)C[C@@H]3O[C@@H]3/C=C\C(=O)O1)C[C@H](O)[C@H]2C(=O)O`, the remaining NAD in assay [2] is 10 nM (inactive). The luciferase signal in assay [1] was 292 AU (inactive).
The corresponding values for `CN[C@@H]1[C@@H](O)[C@@H](O[C@@H]2[C@@H](O)[C@H](O[C@H]3OC(CN)=CC[C@H]3N)[C@@H](N)C[C@H]2N)OC[C@]1(C)O` are 10 nM (inactive) and 48 AU (inactive).
In the case of `CC(=O)O[C@H]1CC[C@]2(C)[C@H]3CC=C4[C@@H]5CC(C)(C)CC[C@]5(C)CC[C@@]4(C)[C@]3(C)CC[C@H]2C1(C)C`, in [1], the luciferase signal is 64 AU (inactive).
As for `CC(C)CCC[C@@H](C)C1CC[C@H]2[C@@H]3CCC4CC(=O)CC[C@]4(C)[C@H]3CC[C@]12C` (stereo partly specified), the luciferase signal in assay [1] is 52 AU (inactive).
On to `CCN[C@@H]1C[C@H](N)[C@@H](O[C@H]2OC(CN)=CC[C@H]2N)[C@H](O)[C@H]1O[C@H]1OC[C@](C)(O)[C@H](NC)[C@H]1O`, for which, in assay [2], the remaining NAD is 10 nM (inactive). For the same molecule, the luciferase signal in assay [1] was 56 AU (inactive).
Take `CNS(=O)(=O)c1ccc(NC(=O)c2ccccc2C(=O)O)cc1`: the luciferase signal in assay [1] is 28 AU (inactive).
On to `CO[C@@H]1[C@@H](O[C@@H]2O[C@H](C)[C@@H](O[C@H]3C[C@@](C)(O)[C@@H](O)[C@H](C)O3)[C@H](N(C)C)[C@H]2O)[C@@H](CC=O)C[C@@H](C)[C@@H](O[C@H]2CC[C@H](N(C)C)[C@@H](C)O2)/C=C/C=C/C[C@@H](C)OC(=O)C[C@H]1O`, for which the remaining NAD in assay [2] is 10 nM (inactive). For the same molecule, the luciferase signal in assay [1] is 216 AU (inactive).
`OC[C@H]1O[C@H]([S-])[C@H](O)[C@@H](O)[C@@H]1O.[Au+]`: the luciferase signal in [1] was 68 AU (inactive).
The same measure, in the same setting: the same measure for `O=c1c2cc(O)c(O)cc2oc2cc(O)c([C@@H]3O[C@H](CO)[C@@H](O)[C@H](O)[C@H]3O)c(O)c12`: 48 AU (inactive).
In the case of `CC(C)=CCC/C(C)=C/CC/C(C)=C/CC/C(C)=C/CO`, the luciferase signal in [1] is 0 AU (inactive).
Regarding `CCCCCCCCCCCCCCC(C(=O)O)C(O)(CC(=O)OC)C(=O)O` (stereo unspecified), the luciferase signal in assay [1] was 64 AU (inactive).
A word on the inhibition: it is the drop in the measured response relative to a control, in per cent. `CC[C@@]1(O)C[C@H](OC2CC(N(C)C)C(OC3CC(O)C(OC4CCC(=O)C(C)O4)C(C)O3)C(C)O2)c2c(cc3c(c2O)C(=O)c2c(O)cccc2C3=O)[C@H]1C(=O)OC` (stereo partly specified): in assay [4], the inhibition was -23.8%. Further, the score in assay [5] worked out at 0.51. In assay [6], the SMN1 luciferase ratio was 1.26, the SMN2/SMN1 luciferase ratio was 1.34 (active) and the SMN2 luciferase ratio was 1.64. In assay [7], the rescue above control is 0. Moreover, in assay [8], the cytochrome c release ratio was determined as 4.02. The molecule further returned an inhibition of aggregation in assay [9] of 1.96%. Moreover, in assay [10], the normalised LDH release was 0.363. In assay [11], this molecule had a glutamate uptake change of 47.8%. Further, the aggregation suppression score in [12] amounted to 0.557.
